# Results taken from PubChem BioAssay.
# For some of these results: Measured potencies and affinities stand elsewhere. Active and inactive are the calls of the source. Unless noted, the rule behind the calls is not given here.
# Key:
# [1] = target: 6-phosphogluconate dehydrogenase, decarboxylating (Homo sapiens) (UniProt P52209); assay: inhibition of human phosphogluconate dehydrogenase – biochemical, recombinant enzyme, NADPH absorbance, primary screen (AID 1159550;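 active = at least 20% inhibition of 6-phosphogluconate dehydrogenase activity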); settings: recombinant 6PGD, NADPH absorbance 341 nm; at 10 µM; stronger effect = higher value
# 6-phosphogluconate dehydrogenase, decarboxylating (Homo sapiens), sequence (P52209 whole entry, looked up, the tested form may be a part): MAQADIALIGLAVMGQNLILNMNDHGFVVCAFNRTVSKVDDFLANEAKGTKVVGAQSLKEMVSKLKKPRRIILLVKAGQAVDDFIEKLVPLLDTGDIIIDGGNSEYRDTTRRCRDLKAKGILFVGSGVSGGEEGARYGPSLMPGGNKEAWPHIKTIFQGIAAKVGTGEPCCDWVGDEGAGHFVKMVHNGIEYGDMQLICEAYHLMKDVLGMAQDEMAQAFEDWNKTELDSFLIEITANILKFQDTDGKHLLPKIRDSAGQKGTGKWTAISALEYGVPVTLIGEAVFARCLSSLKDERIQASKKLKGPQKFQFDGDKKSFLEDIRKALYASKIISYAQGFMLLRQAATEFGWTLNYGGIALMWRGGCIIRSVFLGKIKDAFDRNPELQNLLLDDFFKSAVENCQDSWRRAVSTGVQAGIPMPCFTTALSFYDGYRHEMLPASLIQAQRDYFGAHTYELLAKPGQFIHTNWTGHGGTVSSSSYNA
# [2] = target: Mitogen-activated protein kinase 7 (Homo sapiens) (UniProt Q13164); assay: Gal4-ERK5 driven luciferase induction – cell-based, HTS, primary screen (AID 1508626;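 active = luciferase signal above three times the same-plate solvent-only control wells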;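 note: luciferase driven by Gal4-ERK5 fusion binding five Gal4 sites before minimal TATA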); settings: HeLa Gal4-ERK5 transactivation, 18 h, at 5 µM, stronger effect = higher value
# Mitogen-activated protein kinase 7 (Homo sapiens), sequence (Q13164 whole entry, looked up, the tested form may be a part): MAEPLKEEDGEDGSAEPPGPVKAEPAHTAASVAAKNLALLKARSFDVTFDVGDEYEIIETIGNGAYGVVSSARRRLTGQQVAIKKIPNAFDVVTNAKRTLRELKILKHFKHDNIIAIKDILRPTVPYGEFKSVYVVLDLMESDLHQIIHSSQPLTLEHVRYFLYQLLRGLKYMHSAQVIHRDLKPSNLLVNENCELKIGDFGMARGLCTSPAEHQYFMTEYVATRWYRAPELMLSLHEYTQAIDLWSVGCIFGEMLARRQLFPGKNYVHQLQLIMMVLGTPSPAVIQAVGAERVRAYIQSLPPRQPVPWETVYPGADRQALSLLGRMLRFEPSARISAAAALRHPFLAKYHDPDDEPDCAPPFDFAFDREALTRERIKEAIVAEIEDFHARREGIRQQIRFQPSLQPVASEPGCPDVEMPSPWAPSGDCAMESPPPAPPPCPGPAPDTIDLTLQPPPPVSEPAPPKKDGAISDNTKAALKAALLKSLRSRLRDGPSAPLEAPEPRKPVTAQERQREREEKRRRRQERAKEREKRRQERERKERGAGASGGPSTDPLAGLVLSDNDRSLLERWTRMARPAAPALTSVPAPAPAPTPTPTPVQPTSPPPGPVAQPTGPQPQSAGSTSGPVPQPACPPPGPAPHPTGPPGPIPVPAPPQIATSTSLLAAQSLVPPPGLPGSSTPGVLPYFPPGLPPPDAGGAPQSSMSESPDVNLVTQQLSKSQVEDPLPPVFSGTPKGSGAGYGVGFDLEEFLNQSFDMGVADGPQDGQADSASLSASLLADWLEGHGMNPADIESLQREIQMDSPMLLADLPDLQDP
# [3] = target: NAD(+) hydrolase SARM1 (Homo sapiens) (UniProt Q6SZW1); assay: blocking NAD cleavage by SARM1 SAM-TIR – cell lysate, NAD-Glo luminescence (AID 1508614;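 active = compound whose remaining NAD level is above about 45 nM, limit read from the data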;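 note: higher remaining NAD means stronger inhibition of SARM1 NADase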); settings: SAM-TIR HEK293T lysate NADase, at 1 µM, stronger effect = higher value
# NAD(+) hydrolase SARM1 (Homo sapiens), sequence (Q6SZW1 whole entry, looked up): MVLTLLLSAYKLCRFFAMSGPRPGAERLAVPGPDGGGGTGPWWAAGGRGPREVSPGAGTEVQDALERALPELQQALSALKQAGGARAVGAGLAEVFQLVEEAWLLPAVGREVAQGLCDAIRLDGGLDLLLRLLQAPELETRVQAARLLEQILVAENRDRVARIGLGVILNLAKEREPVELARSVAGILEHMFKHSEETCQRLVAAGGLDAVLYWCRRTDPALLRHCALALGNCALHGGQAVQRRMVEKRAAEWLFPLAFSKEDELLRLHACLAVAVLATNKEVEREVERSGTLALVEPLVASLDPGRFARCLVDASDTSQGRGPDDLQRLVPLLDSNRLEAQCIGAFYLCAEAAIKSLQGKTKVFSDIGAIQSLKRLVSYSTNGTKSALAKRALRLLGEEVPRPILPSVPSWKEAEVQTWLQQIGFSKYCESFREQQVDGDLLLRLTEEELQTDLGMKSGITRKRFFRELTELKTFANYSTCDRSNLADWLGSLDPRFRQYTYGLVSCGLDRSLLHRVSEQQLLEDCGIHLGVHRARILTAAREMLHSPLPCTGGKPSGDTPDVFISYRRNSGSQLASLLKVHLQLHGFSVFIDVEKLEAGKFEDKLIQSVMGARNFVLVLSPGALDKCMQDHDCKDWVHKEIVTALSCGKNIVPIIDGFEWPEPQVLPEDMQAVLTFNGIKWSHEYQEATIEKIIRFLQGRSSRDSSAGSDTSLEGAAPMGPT
# [4] = antimalarial activity against Dd2 strain (AID 2302;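 active = growth inhibition above 50% at the single 2 µM test dose, taken to imply half-maximal potency below 2 µM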;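 note: 0% = DMSO untreated growth and 100% = chloroquine plus artemisinin killed control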); settings: P. falciparum Dd2 in RBCs, LDH growth readout, 72 h; at 2 µM; stronger effect = higher value
# [5] = human hepatoma cell viability loss – ATP luminescence, cytotoxicity control for P. falciparum antimalarial project, primary screen (AID 2303;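 active = inhibition above 50%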;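 note: 0% = DMSO wells and 100% = digitonin-killed cells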); settings: HepG2 viability, 24-48 h, at 10 µM, stronger effect = higher value
# [6] = target: L-lactate dehydrogenase (Plasmodium falciparum (isolate CDC / Honduras)) (UniProt Q27743); assay: PfLDH activity inhibition – cell lysate, 3D7 strain, counter-screen for P. falciparum growth inhibition project (AID 2304);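 note: 0% = vehicle and 100% = reference inhibitor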; settings: P. falciparum 3D7 crude extract, LDH APAD/NBT absorbance; at 2 µM; stronger effect = higher value
# L-lactate dehydrogenase (Plasmodium falciparum (isolate CDC / Honduras)), sequence (Q27743 whole entry, looked up): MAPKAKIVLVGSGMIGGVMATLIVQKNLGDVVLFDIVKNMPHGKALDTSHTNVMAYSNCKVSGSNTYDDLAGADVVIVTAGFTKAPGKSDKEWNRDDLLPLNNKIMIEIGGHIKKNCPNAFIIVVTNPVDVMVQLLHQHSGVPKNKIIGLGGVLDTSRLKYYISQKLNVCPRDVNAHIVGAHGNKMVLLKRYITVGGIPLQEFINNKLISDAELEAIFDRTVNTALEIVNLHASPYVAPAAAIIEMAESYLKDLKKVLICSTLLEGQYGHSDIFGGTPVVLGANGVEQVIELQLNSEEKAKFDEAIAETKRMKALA
# [7] = inhibition of 3D7 malaria parasite growth – strain 3D7 (AID 2306);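 note: 0% = DMSO wells and 100% = chloroquine plus artemisinin control wells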; settings: P. falciparum 3D7 erythrocytic growth, LDH absorbance, 72 h; at 2 µM; stronger effect = higher value
# [8] = target: Calcium-dependent protein kinase 1 (Plasmodium falciparum (isolate 3D7)) (UniProt P62344); assay: PfCDPK1 kinase inhibitors, biochemical, TCAMS library (AID 1159585; cut-off not given, nearly all actives have IC50 up to about 0.98 µM;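 note: inhibitors leave more ATP so luminescence rises with inhibition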); settings: recombinant PfCDPK1, Kinase-Glo ATP depletion luminescence
# Calcium-dependent protein kinase 1 (Plasmodium falciparum (isolate 3D7)), sequence (P62344 whole entry, looked up): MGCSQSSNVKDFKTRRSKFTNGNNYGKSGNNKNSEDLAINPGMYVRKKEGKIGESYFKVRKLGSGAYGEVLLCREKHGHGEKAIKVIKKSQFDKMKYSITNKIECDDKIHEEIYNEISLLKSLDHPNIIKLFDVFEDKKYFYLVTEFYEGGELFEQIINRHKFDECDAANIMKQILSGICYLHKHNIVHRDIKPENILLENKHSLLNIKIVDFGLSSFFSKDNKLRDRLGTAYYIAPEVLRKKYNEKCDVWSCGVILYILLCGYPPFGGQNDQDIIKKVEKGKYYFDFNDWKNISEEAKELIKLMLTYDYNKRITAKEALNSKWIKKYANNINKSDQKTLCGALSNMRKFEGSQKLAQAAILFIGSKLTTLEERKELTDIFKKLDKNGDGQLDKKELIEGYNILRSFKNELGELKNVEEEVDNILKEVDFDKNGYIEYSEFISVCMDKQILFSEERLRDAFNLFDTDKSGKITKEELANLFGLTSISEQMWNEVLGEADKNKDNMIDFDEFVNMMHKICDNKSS
# [9] = target: Plasmodium falciparum protein kinase 6 (PK6, PF3D7_1337100) (UniProt Q8IDW1); assay: PfPK6 kinase inhibitors, biochemical, TCAMS library (AID 1159586); settings: recombinant PfPK6, Kinase-Glo ATP depletion luminescence
# Plasmodium falciparum protein kinase 6 (PK6, PF3D7_1337100), sequence (Q8IDW1 1-305): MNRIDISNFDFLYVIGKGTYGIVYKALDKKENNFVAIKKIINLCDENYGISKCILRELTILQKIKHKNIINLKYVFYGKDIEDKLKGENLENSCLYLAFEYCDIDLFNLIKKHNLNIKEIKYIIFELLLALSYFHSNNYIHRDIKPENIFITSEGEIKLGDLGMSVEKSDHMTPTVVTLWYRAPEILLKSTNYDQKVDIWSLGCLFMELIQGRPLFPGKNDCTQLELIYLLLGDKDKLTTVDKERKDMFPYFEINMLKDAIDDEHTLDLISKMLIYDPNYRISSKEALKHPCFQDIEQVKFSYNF
# [10] = target: Protein kinase 7 (PK7), Plasmodium falciparum 3D7 (PF3D7_0213400) (UniProt Q7YTF7); assay: inhibition of Plasmodium PK7 catalytic activity – biochemical, TCAMS antimalarial set, Kinase-Glo luminescence (AID 1159587); settings: recombinant PfPK7, Kinase-Glo ATP depletion luminescence
# Protein kinase 7 (PK7), Plasmodium falciparum 3D7 (PF3D7_0213400), sequence (Q7YTF7 1-343): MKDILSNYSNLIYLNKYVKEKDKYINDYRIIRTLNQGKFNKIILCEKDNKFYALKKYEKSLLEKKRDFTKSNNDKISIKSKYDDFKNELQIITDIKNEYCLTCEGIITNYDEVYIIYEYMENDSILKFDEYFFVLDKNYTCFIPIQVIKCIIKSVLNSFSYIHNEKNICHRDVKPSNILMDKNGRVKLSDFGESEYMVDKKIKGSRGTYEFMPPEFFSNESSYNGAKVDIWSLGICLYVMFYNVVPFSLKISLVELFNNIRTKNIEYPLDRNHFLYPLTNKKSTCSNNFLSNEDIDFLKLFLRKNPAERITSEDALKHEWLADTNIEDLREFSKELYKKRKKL
# [11] = target: Calcium-dependent protein kinase 4 (Plasmodium falciparum (isolate 3D7)) (UniProt Q8IBS5); assay: PfCDPK4 kinase inhibitors, biochemical, TCAMS library (AID 1159588; cut-off not given, nearly all actives have IC50 up to about 0.91 µM); settings: recombinant PfCDPK4, Kinase-Glo ATP depletion luminescence
# Calcium-dependent protein kinase 4 (Plasmodium falciparum (isolate 3D7)), sequence (Q8IBS5 whole entry, looked up): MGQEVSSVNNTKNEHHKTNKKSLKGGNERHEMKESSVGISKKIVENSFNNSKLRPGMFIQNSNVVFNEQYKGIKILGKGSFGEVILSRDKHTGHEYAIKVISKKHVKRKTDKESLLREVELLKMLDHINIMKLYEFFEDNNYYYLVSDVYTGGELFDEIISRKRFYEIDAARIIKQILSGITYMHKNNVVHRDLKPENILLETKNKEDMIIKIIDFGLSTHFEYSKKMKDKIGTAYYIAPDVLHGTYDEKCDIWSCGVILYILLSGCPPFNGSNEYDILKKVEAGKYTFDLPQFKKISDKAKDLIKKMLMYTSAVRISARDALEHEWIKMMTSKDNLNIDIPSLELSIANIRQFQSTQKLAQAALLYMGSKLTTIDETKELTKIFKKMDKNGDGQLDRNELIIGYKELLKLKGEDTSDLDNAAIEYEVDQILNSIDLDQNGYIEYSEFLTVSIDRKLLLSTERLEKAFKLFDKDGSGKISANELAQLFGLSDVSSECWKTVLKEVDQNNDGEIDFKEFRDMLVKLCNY
# [12] = system: Aerobactin synthetase IucA (Klebsiella pneumoniae); assay: inhibition of K. pneumoniae IucA enzyme – biochemical, Tocris library, absorbance (AID 1345561); settings: purified IucA enzyme assay, absorbance (OD) read-out; stronger effect = lower value;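 tested at 8 µM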;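 note: 100% = enzyme without compound and 0% = no enzyme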
# [13] = viability loss with induced miR-34 in A549 – imaging, A549 dox-inducible miR-34, nuclei and caspase counts, primary screen (AID 1347080;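 active = compounds whose cell count with miR-34 switched on is under 0.7 times the count with it off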); settings: A549 miR-34 inducible, Hoechst nuclei count, 48 h
# [14] = galactose survival enhancers in mitochondrial complex I cybrids – cell-based, galactose medium, ATP luminescence, primary screen (AID 1645843;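 active = z-score of at least 1.8 in each of two replicates, scored against plate mean and spread of sample wells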;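 note: positive z means more ATP and so rescue of galactose-driven cybrid death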); settings: complex I mutant cybrid cells, 72 h, stronger effect = higher value
# [15] = blockers of polyQ-driven CASP3 activation – cell-based (AID 1583); settings: polyglutamine-induced caspase-3 activation, cell assay; stronger effect = higher value;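 tested at 10 µM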
# [16] = yeast 75Q aggregation reduction – 75Q-TubU reporter (AID 1593); settings: Yeast 75Q polyglutamine aggregation reporter
# [17] = restoration of touch response, mutant HTT neurons – whole organism, C. elegans mechanosensory neurons, N-terminal huntingtin (AID 1599); settings: C. elegans polyQ-huntingtin mechanosensory neurons, stronger effect = higher value
# [18] = blockers of cytochrome c efflux from mitochondria – biochemical, purified mitochondria (AID 1603); settings: stronger effect = lower value;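 note: mouse liver mitochondria challenged with calcium chloride; signal normalized to the plate average as 100%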
# [19] = polyglutamine aggregate formation blockers (AID 1604); settings: polyglutamine-induced protein aggregation inhibition assay; stronger effect = higher value; tested at 2.5 µM
# [20] = glutamate transport activators, MN-1 cells, MN-1 cell line (AID 1612); settings: MN-1 motor neuron cells, stronger effect = higher value;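 note: tested at 1 µM final; 0% = mean of DMSO vehicle wells on each plate; positive means more glutamate uptake than control and negative means less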
# [21] = GFP-Q80 aggregate reduction, neuronal-like cells, cell-based, NGF-treated PC12, GFPQ80 (AID 1614); settings: PC12 NGF-treated GFP-polyQ80 inclusion reduction;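 note: lower means fewer inclusions and 0 means no inclusions at all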
# [22] = 75Q-TubH aggregate inhibition, S. cerevisiae, yeast (AID 1616); settings: S. cerevisiae 75Q-TubH polyglutamine aggregation suppression; stronger effect = higher value
# [23] = P. berghei load reduction in hepatocytes – cell-based, HepG2, luciferase luminescence, HepG2 viability, primary screen (AID 624349; in the data active = parasite load remaining mostly below about 12%, no sharp cut-off; inactive = mostly above about 10%;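 note: 100% = mean of DMSO negative control wells on the same plate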); settings: P. berghei liver stage in HepG2, luciferase luminescence, concentration not given here; parasite load remaining: stronger effect = lower value; viability: measured here: HepG2 viability without parasites
# [24] = compounds altering viability of human ES cells (AID 493140); settings: human embryonic stem cell survival screen; stronger effect = higher value;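 note: cells exposed to compounds for four days before counting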
# [25] = measured here: relative caspase fold change +Dox/-Dox
# [26] = measured here: total cells with miR-34 induction, stronger effect = lower value
# [27] = measured here: total cells without miR-34 induction
structure (smiles),measurement,setting,value
O=C1CCCC2C3CC(CN12)C1CCCCN1C3 (stereo not given),inhibition,[1],-2.75% (inactive)
same,luciferase signal,[2],60 AU (inactive)
COC(=O)COc1cc(Cl)c(Cl)cc1Cl,inhibition,[1],-16.9% (inactive)
same,luciferase signal,[2],92 AU (inactive)
COP(=S)(OC)SCn1nnc2ccccc2c1=O,inhibition,[1],1.29% (inactive)
same,luciferase signal,[2],64 AU (inactive)
C[C@@H]1[C@H](O)[C@@H](C)/C=C/C=C/CC/C=C/C=C/C=C/C=C/C(O[C@H]2O[C@H](C)[C@@H](O)[C@H](N)[C@@H]2O)CC2O[C@](O)(CC(O)C(O)CCC(O)CC(O)CC(O)CC(=O)O[C@H]1C)CC(O)C2C(=O)O (stereo not given in full),inhibition,[1],8.65% (inactive)
same,remaining NAD,[3],10 nM (inactive)
same,luciferase signal,[2],56 AU (inactive)
C/C=C(\C)C(=O)O[C@H]1C[C@@H](OC(C)=O)[C@@]2(C(=O)OC)CO[C@H]3[C@@H](O)[C@@](C)([C@]45O[C@@]4(C)[C@H]4C[C@@H]5O[C@@H]5OC=C[C@@]54O)[C@H]4[C@]1(CO[C@]4(O)C(=O)OC)[C@@H]32,inhibition,[1],3.41% (inactive)
same,luciferase signal,[2],12 AU (inactive)
COC(=O)/C=C/C(=O)N[C@@H]1CC[C@@]2(O)[C@H]3Cc4ccc(O)c5c4[C@@]2(CCN3CC2CC2)[C@H]1O5,growth inhibition,[4],66% (active)
same,inhibition,[5],9% (inactive)
same,inhibition,[6],-2% (inactive)
same,growth inhibition,[7],95% (active)
same,outcome,[8],inactive
same,outcome,[9],inactive
same,outcome,[10],inactive
same,outcome,[11],inactive
same,remaining activity,[12],109% (inactive)
same,fold change,[13]; stronger effect = lower value,0.925 (inactive)
same,fold change,[13]; [25],0.877
same,cell count,[13]; [26],7410
same,cell count,[13]; [27],8010
same,z-score,[14],-0.405 (inactive)
CC(C)CC(NC(=O)C(Cc1ccccc1)NC(=O)CNC(=O)CNC(=O)C(N)Cc1ccc(O)cc1)C(=O)O (stereo not given),inhibition,[15],-1.79%
same,score,[16],1.42
same,rescue above control,[17],3.43
same,cytochrome c release ratio,[18],0.97
same,inhibition of aggregation,[19],27.9%
same,glutamate uptake change,[20],12.5%
same,inclusion score,[21],2
same,aggregation suppression score,[22],1.27
same,inhibition,[1],11% (inactive)
C[C@@H]1CC[C@@]2(NC1)O[C@H]1C[C@H]3[C@@H]4CC=C5C[C@@H](O)CC[C@]5(C)[C@H]4CC[C@]3(C)[C@H]1[C@@H]2C,parasite load remaining,[23],86.7% (inactive)
same,viability,[23],95.9%
same,inhibition,[1],11.8% (inactive)
same,fold change,[13]; stronger effect = lower value,0.905 (inactive)
same,fold change,[13]; [25],1.06
same,cell count,[13]; [26],9310
same,cell count,[13]; [27],10300
same,luciferase signal,[2],48 AU (inactive)
COC[C@]12CN(C=O)C3[C@@H]4C(OC)C1[C@]3(C1CC3(O)C(OC)C(O)C4(OC(C)=O)C1C3OC(=O)c1ccccc1)[C@@H](OC)C[C@H]2O (stereo not given in full),inhibition,[1],-2.18% (inactive)
same,luciferase signal,[2],148 AU (inactive)
CC(=O)Nc1ccc(OCCN(CC(C)C)c2ccc(C#N)c(C(F)(F)F)c2)c(Cl)c1,growth inhibition,[4],94% (active)
same,inhibition,[5],13% (inactive)
same,inhibition,[6],2% (inactive)
same,growth inhibition,[7],94% (active)
same,outcome,[8],inactive
same,outcome,[9],inactive
same,outcome,[10],inactive
same,outcome,[11],inactive
CC[C@H]1CN2CC[C@@H]1C[C@H]2[C@H](O)c1cc[n+]([O-])c2ccc(OC)cc12,outcome,[8],inactive
same,outcome,[9],inactive
same,outcome,[10],inactive
same,outcome,[11],inactive
Cc1ccc2c(C3=CCN(CCCCC4(C)C(=O)Nc5c(F)cccc54)CC3)c(C)[nH]c2c1 (stereo not given),growth inhibition,[4],89% (active)
same,inhibition,[5],5% (inactive)
same,inhibition,[6],-4% (inactive)
same,growth inhibition,[7],95% (active)
same,outcome,[8],inactive
same,outcome,[9],inactive
same,outcome,[10],inactive
same,outcome,[11],inactive
CC(N)C(O)c1ccc(O)c(O)c1 (stereo not given),survival,[24],3.67 (inactive)
same,inhibition,[1],-5.53% (inactive)
O=C(NC1CCC(CN2CCC(c3c[nH]c4ccccc34)CC2)CC1)c1cc(-c2ccccc2Cl)oc1C(F)(F)F (stereo not given),growth inhibition,[4],7% (inactive)
same,inhibition,[5],24% (inactive)
same,inhibition,[6],4% (inactive)
same,growth inhibition,[7],99% (active)
same,outcome,[8],inactive
same,outcome,[9],inactive
same,outcome,[10],inactive
same,outcome,[11],inactive
CC1CC(Cl)CCC1C(=O)OC(C)(C)C (stereo not given),inhibition,[1],-3.82% (inactive)
same,luciferase signal,[2],40 AU (inactive)
COc1cccc(C(=O)C2CC2CN2CC=C(c3c[nH]c4ccc(OC)nc34)CC2)c1 (stereo not given),growth inhibition,[4],89% (active)
same,inhibition,[5],8% (inactive)
same,inhibition,[6],-2% (inactive)
same,growth inhibition,[7],94% (active)
same,outcome,[8],inactive
same,outcome,[9],inactive
same,outcome,[10],inactive
same,outcome,[11],inactive
CN(C)CCC(=O)c1ccccc1,growth inhibition,[4],5% (inactive)
same,inhibition,[5],11% (inactive)
same,inhibition,[6],-6% (inactive)
same,growth inhibition,[7],100% (active)
same,outcome,[8],inactive
same,outcome,[9],inactive
same,outcome,[10],inactive
same,outcome,[11],inactive
O=C(/C=C/c1ccc(Cl)c(Cl)c1)N1CCC(CN2CC[C@H](c3c[nH]c4ccccc34)[C@@H](O)C2)CC1,growth inhibition,[4],14% (inactive)
same,inhibition,[5],37% (inactive)
same,inhibition,[6],-7% (inactive)
same,growth inhibition,[7],99% (active)
same,outcome,[8],inactive
same,outcome,[9],inactive
same,outcome,[10],inactive
same,outcome,[11],inactive
